Screens: PubChem, The Scripps Research Institute Molecular Screening Center
The full list was thinned out, with hits kept by preference.
TTR transcr act: TTR transcription activators in neuroblastoma reporter cells, primary screen, cell-based, luminescence, SH-SY5Y, TTR promoter Gaussia luciferase; 100% = recombinant luciferase protein wells; activation, % at 16.7 µM; actives 1.3% (n = 92,000); AID 1117267, 2014;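 active = activation above the mean of all tested compounds plus 3 SD, cut at about 9.5% in these data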;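 also: cells exposed to compounds for one day before reading; 0% = median of all test compound wells on the plate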
TTR inh HuH7: TTR promoter reporter inhibitors in hepatoma cells, counter-screen for TTR transcription activator project, cell-based, luminescence, HuH7 hepatoma; shares compounds with TTR transcr act; HuH7 TTR promoter-Gaussia luciferase reporter; inhibition, % at 16.7 µM; actives 4% (n = 1,100); AID 1117279, 2014;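 active = average inhibition above the solvent-only control wells' mean plus 3 SD, cut at about 15% in these data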;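 also: 0% = cells with DMSO only and 100% = cells with inhibitor control FD; inhibitors lower well luminescence so higher value means more inhibition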
TTR up confirm: TTR transcription activators, retest, confirmation, cell-based, luminescence, SH-SY5Y, triplicate | shares compounds with TTR transcr act | SHSY5Y TTR promoter Gaussia luciferase; 100% = purified Lucia enzyme wells, no cells | activation, % at 16.7 µM | 1,100 tested, under 10 active;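 active = mean activation above a set limit taken from the earlier primary screen, cut at about 11% in these data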;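 also: 0% = DMSO-treated cells and 100% = recombinant Lucia luciferase without cells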
* = called active by the depositor.

SMILES | TTR transcr act | others
COc1cc(C(=O)Nc2cccc(-n3cnnn3)c2)cc(OC)c1OC | -1
Cc1ccc(-c2c(NC(=O)c3ccc(F)cc3)nc3ncccn23)cc1 | -1
Cc1nc(N2CCN(C(=O)COc3ccccc3C)CC2)c2c3c(sc2n1)CCCC3 | 2
O=C(Nc1ccc(OC(F)(F)F)cc1)Nc1c(-c2ccc(C(F)(F)F)cc2)nc2ncccn12 | 7
CCOc1ccccc1NC(=O)c1cc(Cl)ccc1NC(=O)c1ccco1 | 12* | TTR inh HuH7=-11;TTR up confirm=0
Cc1cn(CC(=O)c2ccccc2)c2ccccc12 | 0
CCCc1ccc(C(=O)CCC(=O)O)cc1 | -3
CC(C)(C)c1ccc(C(=O)Nc2cc(Cl)c(Cl)cc2C(=O)O)cc1 | -3
O=c1c2ccccc2oc2ccc(NCCCn3ccnc3)cc12 | 1
COC(=O)[C@]12C[C@H](CC(=O)NCCCN3CCCC3=O)C(=O)N(Cc3ccc4c(c3)OCO4)C1=C[C@H](C(C)C)O[C@@H]2C1CC1 | 0
COc1ccccc1C(=O)Nc1cccc(SC)c1 | 0
C=CCN1C(=O)[C@H](CC(=O)N2CCN(C(=O)c3ccco3)CC2)[C@@]2(C(=O)OCC)CCCC=C12 | 3
CC(=O)c1sc(-c2ccc(F)cc2)cc1NS(=O)(=O)c1ccc(C)cc1 | 17* | TTR inh HuH7=-6;TTR up confirm=0
CCOc1cc(CNC2CCCC2)ccc1OCc1ccccc1Cl | 0
CC(C)(C)NC(=O)CCCSc1nc2ccccc2s1 | -1
COc1ccc(C2C(C(=O)N3CCN(c4ccccc4)CC3)c3ccccc3C(=O)N2C)cc1OC (stereo not drawn) | 2
O=C(O/N=C1/CCCc2occc21)c1ccccc1 | -3
CC(/C=N\NC(=O)Cn1cncn1)=C/c1ccc(C(C)C)cc1 | 0
CC/C(=N/NC(=O)CCC(=O)Nc1ccccc1OC)c1ccccc1 | 5
C[C@H]1COc2cc(Br)ccc2S(=O)(=O)N1Cc1cn(CC2CCCCC2)nn1 | 0
Clc1ccc(OCCOc2ccc(Br)nc2Br)c(Cl)c1 | 1
O=C(NN1C(=O)C2CC=C(Cl)CC2C1=O)c1ccncc1 (stereo not drawn) | 12* | TTR inh HuH7=2;TTR up confirm=-1
C=CCN1CC(COc2ccc(OC)cc2)OCCS1(=O)=O (stereo not drawn) | 1
CCCCOc1ccc(Cc2c(O)nc(SC)[nH]c2=O)cc1 | 9.9* | TTR inh HuH7=-22;TTR up confirm=1
O=C(CSc1nnc(-c2cccs2)o1)NCc1ccco1 | 13* | TTR inh HuH7=-11;TTR up confirm=1
SMILES | TTR transcr act | others
CCOC(=O)c1ccc(NC(=O)Nc2ccc3c4c(cccc24)C(=O)N3CC)cc1 | -2
COc1ccc(C)cc1NC(=O)COC(=O)C1CCN(C(=O)c2ccc(Cl)cc2)CC1 | 15* | TTR inh HuH7=-11;TTR up confirm=1
CCCN(CCC)CCCNC(=O)C1c2cc(OC)c(OC)cc2C(=O)N(C)C1c1cccnc1 (stereo not drawn) | 1
Cc1ccc(N(C(C)C(=O)O)S(=O)(=O)c2c(C)[nH]c(=O)[nH]c2=O)cc1 (stereo not drawn) | 10* | TTR inh HuH7=-13;TTR up confirm=0
COc1ccc(Cn2ccc3ccc(-c4ccc5ccn(C(=O)C6CC6)c5c4)cc32)cc1 | 2
O=C(NC(=O)c1ccccc1F)OCc1ccc(Cl)cc1Cl | 20* | TTR inh HuH7=-14;TTR up confirm=1
COc1cccc(CN[C@@H]2CC[C@@]34CCCN3C(=O)CCC[C@H]4C2)c1 | 3
CN(CCOC(=O)c1cc2ccccc2o1)C1CN(Cc2cn(Cc3ccccc3Cl)nn2)S(=O)(=O)C1 (stereo not drawn) | 0
O=C(NCCc1c[nH]c2ccccc12)OCc1cn(Cc2ccc(F)c(F)c2)nn1 | 0
CCCCCC(=O)NC1CCCCN(Cc2ccc(Cl)cc2)C1=O (stereo not drawn) | 0
O=C(Nc1ccccc1)Nc1nc2ncccn2c1-c1ccc(F)c(F)c1 | -2
CC(=O)OC12CCCN(C1)/C(=C/c1cccc(Cl)c1)C2 (stereo not drawn) | 2
Nc1cnccc1C(=O)O | 10* | TTR inh HuH7=-8;TTR up confirm=1
COc1ccc(-c2cc(=O)oc3cc(OCC(C)=O)ccc23)cc1 | 0
CC(C)(C)[C@H](NC(=O)c1cc(Cl)cc(Cl)c1)C(=O)N1CCC[C@H]1C(=O)N[C@H](C#N)CC(=O)O | 1
O=C(Nc1c(F)c(F)c(F)c(F)c1F)OC[C@@H]1CSCCS(=O)(=O)N1 | -1
COC(=O)[C@@]12CCCCC=C1N(CCc1ccc(Cl)cc1)C(=O)[C@H]2CC(=O)NCCc1ccccc1OC | -1
CC(C)(C)OC(=O)N1CCC(N[C@@H](Cc2ccccc2)C(=O)NCC(c2ccccc2)c2ccccc2)(C(=O)NC2CCCCC2)CC1 | 2
Cn1c2ccc(F)cc2c2ncn(Cc3ccco3)c(=O)c21 | 0
O=S(=O)(NCc1csc(-c2cccnc2)n1)c1ccc(Br)cc1 | 1
Cc1ccccc1-c1cc2c(c3c1ccn3C)C1CCC2C1 (stereo not drawn) | 10* | TTR inh HuH7=-6;TTR up confirm=1
CC(C)CCN1C(=O)COc2ccccc2C1c1nnnn1-c1ccc2c(c1)OCCO2 (stereo not drawn) | 2
Cc1cccc(N2CCN(S(=O)(=O)c3ccc4c(c3)CC(=O)N4C)CC2)c1C | 14* | TTR inh HuH7=-11;TTR up confirm=-1
COc1ccc(-c2n[nH]c(=S)n2Cc2ccccc2)cc1OC | 2
O=C(Nc1ccc(F)cc1)OC1CC2CC1[C@H]1CCCCN1C2 (stereo partly drawn) | 1
SMILES | TTR transcr act | others
O=C(N1CCCC1)n1ncc(-c2ccc(-c3ccccc3)cc2)n1 | -1
COc1ccc2[nH]c(C)c(C(=O)CN3CCOCC3)c2c1 | 16* | TTR inh HuH7=-10;TTR up confirm=0
CCOC(=O)N1CCN(C(=O)C[C@@H]2C[C@@]3(C(=O)OC)CC(C)(C)CC=C3N(Cc3ccc4c(c3)OCO4)C2=O)CC1 | 1
O=C(NCc1ccccc1)C1CCN(c2nc(-c3ccc(Br)cc3)cs2)CC1 | -1
CC12COC3(C(=O)NCCc4ccccc4)CC1CCC32C (stereo not drawn) | 3
O=S1(=O)c2c(cccc2N2CCC[C@H]2CO)O[C@@H]2CCN1C2 | 1
COc1cc(NC(=O)c2ccccc2Cl)ccc1NC(=O)c1ccco1 | -2
CC(C)[C@H](NC(=O)[C@@H]1Cc2ccccc2CN1C(=O)OC(C)(C)C)C(=O)NCC1CCC(C(=O)O)CC1 (stereo partly drawn) | 0
CC(C)CNS(=O)(=O)/C=C/c1ccccc1CCNC(=O)OC(C)(C)C | 1
COc1ccc(C(=O)c2[nH]c(N)c(C(=O)c3ccccc3)c2-c2ccc(OC)c(OC)c2)cc1 | -1
CCN(CC)c1ccc(N=Cc2ccc([N+](=O)[O-])o2)cc1 | 17* | TTR inh HuH7=-2;TTR up confirm=0
CC(=O)Nc1c(-c2ccc(F)cc2)nc2ncccn12 | 1
COC(=O)[C@]12C[C@H](CC(=O)NCCCN3CCCC3=O)C(=O)N(CCC3=CCCCC3)C1=C[C@H](C1CCCC1)O[C@@H]2C | 0
CCOC(=O)[C@@]12CCCC=C1N(CCc1ccc(Cl)cc1)C(=O)[C@H]2CC(=O)NCc1cccc2ccccc12 | -1
